# The whole screen tested about 370,000 compounds, of which about 4,700 (1.3%) were called active. The list comes from a sample in which actives are over-represented; it also holds similar structures and randomly drawn compounds. A number with no mark means an inactive call.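 Rule for the calls: active = inhibition above the plate cutoff, the mean of all test compounds on that plate plus 3 SD (cut at about 35% in these data); inactive = the rest.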
# Assay: binders of r(CAG) RNA repeats, primary screen, biochemical, fluorescence (AID 651821);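 note: 0% = DMSO alone and 100% = 100 µM mitoxantrone as full dye displacement; higher means more dye released from RNA so lower well fluorescence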
# Settings: r(CAG) RNA repeat, TO-PRO-1 dye displacement fluorescence; at 3 µM; stronger effect = higher value
row,SMILES,inhibition
1,COc1ccc(CNS(=O)(=O)c2cc(-c3cc(C)no3)ccc2C(C)C)cc1,1.21%
2,CCc1nnc(NC(=O)[C@@H](NC(=O)c2cccc(C)c2)C(C)C)s1,2.27%
3,O=C(O)c1ccc(NC(=O)c2cn(-c3ccccc3)nc2-c2ccc(Cl)cc2)cc1,80.9% (active)
4,CC1(C(=O)NS(=O)(=O)Cc2cccc(Cl)c2)CCN1C(=O)Cc1ccccc1 (stereo unspecified),12.6%
5,Cc1ccccc1CN1CCCCC(NC(=O)Nc2ccccc2F)C1=O (stereo unspecified),4.44%
6,O=C(COc1ccccc1Cl)Nc1ccc(C(=O)c2ccc(C(=O)O)cc2)cc1,41.2% (active)
7,O=C(c1ccc2c(c1)OCO2)N1CCNc2ccccc2C1,2.38%
8,Cn1c2c(c(=O)n(C)c1=O)CN(Cc1ccco1)CN2,-0.1%
9,C=CCc1ccc(OCC(O)CN2CCN(Cc3ccccc3)CC2)c(OC)c1 (stereo unspecified),-8.04%
10,COc1ccc(C(=O)/C=C/c2ccc(-c3ccccc3)cc2)cc1CSCC(=O)O,63.2% (active)
11,O=C(Nc1ccc(Br)cc1)OCCN1C(=O)CCC12CCC(c1ccccc1)CC2 (stereo unspecified),5.9%
12,CCOC(=O)[C@]12CCCCC/C=C\1N(Cc1ccc(OC)cc1)C(=O)[C@H]2CC(=O)NCc1ccc(C)o1,3.94%
13,CCN(CC(=O)Nc1c(F)cccc1F)C(=O)CN1c2cccc3cccc(c23)S1(=O)=O,-4.19%
14,CC1CCN(C(=O)c2ccccc2NC(=O)Cc2ccccc2)CC1,-6.63%
15,CCCCNC(=O)C[C@H]1C(=O)N(Cc2ccc(OC)cc2)C2=CCCC[C@@]21C(=O)OCC,-0.31%
16,O=S(=O)(Nc1ccc(O)c2ccccc12)c1ccc(OC(F)(F)F)cc1,39% (active)
17,Cc1ccc(NC(=O)CSc2nn3c(=O)c(C)nnc3s2)cc1Cl,2.36%
18,COc1cc(C2CC(=O)N3CN(Cc4ccccc4)CSC3=C2C#N)ccc1OCc1ccccc1 (stereo unspecified),51.3% (active)
19,Cc1ccc(C(=O)/C=C/Nc2ccc(S(=O)(=O)Nc3onc(C)c3C)cc2)cc1,48.3% (active)
20,Cc1c(Cl)c([N+](=O)[O-])nn1Cc1ccc(C(=O)N/N=C\c2cc(Cl)ccc2O)o1,7.06%
21,O=C1c2cccc3cc(Br)cc(c23)C(=O)N1Nc1ccccc1,36.1% (active)

row,SMILES,inhibition
1,Cc1ccc(C2NC(C(=O)O)CS2)cc1 (stereo unspecified),0.84%
2,Cc1ccccc1NC(=O)C1CCN(c2ncccn2)CC1,-0.95%
3,Nn1c(SCC(=O)Nc2cccc3ccccc23)nnc1-c1cc(-c2ccc(F)cc2)n[nH]1,9.39%
4,COc1ccc(S(=O)(=O)N(CC(=O)N/N=C/c2ccc(C(=O)O)cc2)Cc2ccccc2)cc1OC,25.2%
5,COc1ccc(C(CNC(=O)c2cccc(NS(=O)(=O)c3ccc(C)c(F)c3)c2)N2CCCC2)cc1 (stereo unspecified),2.37%
6,O=C(COc1ccc([N+](=O)[O-])cc1)Nc1cccc(C(=O)Nc2ccccc2C(=O)O)c1,77.5% (active)
7,CN(C)CC(=O)N[C@@H]1C[C@@H]2O[C@H](CO)CC[C@@H]2O[C@@H]1CCc1ccc(C#Cc2ccccc2)cc1,2.31%
8,O=C(CSCc1ccc([N+](=O)[O-])cc1)Nc1cccc(C(=O)Nc2ccccc2C(=O)O)c1,67.2% (active)
9,Cc1cc(C)nc(NS(=O)(=O)c2ccc(N/C=C\C(=O)c3cccs3)cc2)n1,10.2%
10,COC(=O)[C@]12C[C@H](CC(=O)NCc3ccc(OC)c(OC)c3)C(=O)N(Cc3ccccc3)C1=C[C@H](C(C)C)O[C@@H]2C1CC1,1.35%
11,Cc1cc(OCCCC(=O)Nc2cc(S(=O)(=O)N3CCOCC3)ccc2N2CCOCC2)ccc1Cl,2.46%
12,Cc1cc(C(=O)NN=C/C=C/c2ccco2)n[nH]1,12%
13,COC(=O)C1CN(Cc2cn(Cc3ccc(F)cc3)nn2)CCS(=O)(=O)N1Cc1ccc(Cl)cc1 (stereo unspecified),-1.1%
14,CCC(C)Cn1c(O)cc2nn(-c3nc4ccccc4s3)c(=O)c-2c1C (stereo unspecified),56.8% (active)
15,COc1cc(NC(=O)C2=CC(c3ccco3)=NS(=O)(=O)N2C)cc(OC)c1OC,1.85%
16,C=CCn1c(C2CC(=O)N(c3ccc(C)cc3)C2)nc2ccccc21 (stereo unspecified),-6.52%
17,COc1ccc(CCNC(=O)COC(=O)c2cc(=O)c3ccccc3o2)cc1,0.17%
18,CCc1nnc(NC(=O)CSc2nnnn2-c2cccc(C(C)=O)c2)s1,-0.71%
19,Cc1ccc2nc(SCC(=O)N3CC(C)OC(C)C3)nc(=O)n2c1 (stereo unspecified),-10.3%
20,Cc1cc(N2CCN(C(=O)OC(C)(C)C)C[C@H]2C)ccc1N1CCN(Cc2ccccc2)[C@H](C)C1,0.53%

# Reference: PubChem BioAssay AID651821 (The Scripps Research Institute Molecular Screening Center, 2012)
